Reference: PubChem BioAssay (NCATS)
Records with an inconclusive call do not appear. Values without a mark were called inactive. Active and inactive are the calls of the source. The call rests on the fitted dose curve; in most records, active means well fitted cell-killing curve with a large enough effect; inconclusive means small, poorly fitted or top-dose-only effect, or effect the other way; inactive means no such curve, though single readings can be large or run the other way.
Potency means the concentration at half of the fitted maximal effect.

Assay: Quantitative High-Throughput drug screen in 47 multiple myeloma cell lines against the NCATS MIPE library collection: KMS12PE_JCRB cell viability assay (AID 1918972); further: nearly all actives have a fitted effect of over 30% in size
Conditions: KMS12PE myeloma viability, CellTiter-Glo ATP, 48 h; series mostly up to 45.8 µM; viability: at the top concentration
From the text: PI: Beverly A. Mock Ph.D.
Laboratory of Cancer Biology and Genetics,
Center for Cancer Research, National Cancer Institute,
National Institute of Health, Bethesda, Maryland
Drug resistance and disease progression are common in multiple myeloma (MM) patients, underscoring the need for new therapeutic combinations. […] We hypothesized that effective combinations would reduce MYC expression and enhance p16 activity. […] These preclinical data identify potentially useful drug combinations for evaluation in drug-resistant MM and reveal potential mechanisms of combined drug sensitivity.
Described herein is the primary MIPE qHTS used to cherrypick compounds. Validated compounds were then further tested for potential synergistic activiy.
[1] Peat TJ, Gaikwad SM, Dubois W, Gyabaah-Kessie N, Zhang S, Gorjifard S, Phyo Z, Andres M, Hughitt VK, Simpson RM, Miller MA, Girvin AT, Taylor A, Williams D, D'Antonio N, Zhang Y, Rajagopalan A, Flietner E, Wilson K, Zhang X, Shinn P, Klumpp-Thomas C, McKnight C, Itkin Z, Chen L, Kazandijian D, Zhang J, Michalowski AM, Simmons JK, Keats J, Thomas CJ, Mock BA. Drug combinations identified by high-throughput screening promote cell cycle transition and upregulate Smad pathways in myeloma. Cancer Lett. 2023 Aug 1;568:216284. doi: 10.1016/j.canlet.2023.216284. Epub 2023 Jun 24. PMID: 37356470; PMCID: PMC10408729.
SEQUENCE No. (e.g., 1, 2, 3, etc.); […] (e.g., Cells, Incubation, Reagent, etc.); VALUE and DESCRIPTION.
1; Cells; 5 uL; white, solid bottom 1536-well Greiner assay plate.
2; Compounds; 23 nL; Kalypsis pin tool (Wako USA) equipped with a 1536-well pin head to transfer to the assay plates.
3; Incubation; 48 hours; 37C incubation.
4; Reagent;5uL; CellTiter Glo (Promega).
5; Detector; 425V; Luminescence; Viewlux PerkinElmer.
NOTES (numbers refer to Sequence numbers above)
1. The cell-based screening methods employed in this study were like those previously published. Briefly, the corresponding myeloma cell lines were screened in 1,536-well plates with 500 cells, 5-uL per well for inhibition of cell viability (assessed by measuring ATP levels with CellTiterGlo).
2. NCATS MIPE 4.0 library of approved and investigational drugs were added using the Kalypsis pin tool. Wells treated with DMSO only for 100% viability and media only wells for 0% viability were used as controls.
3. The assay plates were covered and incubated for 48 hours in a 37C, 5% CO2 incubator with controlled humidity.
4. After 48 hours, CellTilter-GloTM luminescent substrate mix (Promega) reagent was added to the assay plate and plates we incubated for 5 min at room temperature.
5. Signal was measured as median relative luminescence units on a ViewLux (PerkinElmer) multiplate reader.
[1] Heske CM, Davis MI, Baumgart JT, Wilson K, Gormally MV, Chen L, Zhang X, Ceribelli M, Duveau DY, Guha R, Ferrer M, Arnaldez FI, Ji J, Tran HL, Zhang Y, Mendoza A, Helman LJ, Thomas CJ. Matrix Screen Identifies Synergistic Combination of PARP Inhibitors and Nicotinamide Phosphoribosyltransferase (NAMPT) Inhibitors in Ewing Sarcoma. Clin Cancer Res. 2017 Dec 1;23(23):7301-7311. doi: 10.1158/1078-0432.CCR-17-1121. Epub 2017 Sep 12. PMID: 28899971; PMCID: PMC6636827.
With `COc1ccc(-n2nc(C(N)=O)c3c2C(=O)N(c2ccc(N4CCCCC4=O)cc2)CC3)cc1` the “viability” value was 132%. For `COc1cccc2nc(-c3cccs3)nc(NN3C(=O)C=C(C)C3=O)c12`, the Potency was 118 nM (active). With `C=C1C(=CC=C2CCCC3(C)[C@@H]([C@H](C)C=CC=CC(O)(CC)CC)CC[C@@H]23)C[C@@H](O)C[C@@H]1O` (stereo not given in full) the Potency was 14800 nM (active). For `CC(=O)OCC(=O)[C@@]1(O)[C@H](C)C[C@H]2[C@@H]3C=C(C)C4=Cc5c(cnn5-c5ccccc5)C[C@]4(C)[C@@H]3[C@@H](O)C[C@@]21C`, the Potency was 8330 nM (active). For `COc1cc2nccc(Oc3ccc(NC(=O)C4(C(=O)Nc5ccc(F)cc5)CC4)cc3)c2cc1OC`, the Potency was 7430 nM (active). For `CNc1nccc(-c2cccnc2Oc2cc(C(=O)Nc3cccc(C(F)(F)F)c3)ccc2C)n1`, the Potency was 10500 nM (active). With `Cc1[nH]c2ccccc2c1CCNCc1ccc(C=CC(=O)NO)cc1` the Potency was 52.6 nM (active). For `CNC(=O)c1cc(Oc2ccc(NC(=O)Nc3cc(C(C)(C)C)nn3-c3ccc4ncccc4c3)c(F)c2)ccn1`, the Potency was 16600 nM (active). For `C=C1C(=CC=C2CCC[C@]3(C)[C@@H]([C@H](C)C=C[C@H](C)C(C)C)CC[C@@H]23)C[C@@H](O)C[C@@H]1O`, the Potency was 662 nM (active). In the case of `COC(=O)C[C@](O)(CCCC(C)(C)O)C(=O)O[C@@H]1C(OC)=C[C@]23CCCN2CCc2cc4c(cc2[C@H]13)OCO4`, the “viability” value is reported as 139%. With `Cn1c2ccccc2c2c3c(c4c5ccccc5n(CCC#N)c4c21)CNC3=O` the Potency was 2350 nM (active). For `CCS(=O)(=O)c1cccc(-c2cc(C(=O)NC3CCN(C)CC3)c(C)c3[nH]c4ncc(C)cc4c23)c1`, the Potency was 3320 nM (active). With `Cc1ccc(C(=O)Nc2ccc(CN3CCN(C)CC3)c(C(F)(F)F)c2)cc1C#Cc1cnc2cccnn12` the Potency was 833 nM (active). In the case of `Cn1cc(-c2[nH]c3cc(NC(=O)[C@H](N)C4CCCCC4)cc4c3c2C=NNC4=O)cn1`, the Potency is reported as 1180 nM (active). With `CC[C@H](CO)Nc1nc(NCc2ccccc2)c2ncn(C(C)C)c2n1` the “viability” value was 91.9%. In the case of `O=C(C=Cc1cccnc1)NCCCCC1CCN(C(=O)c2ccccc2)CC1`, the Potency is reported as 14.8 nM (active). With `CN1CCC(CNc2ccc3ncc(-c4cccc(OC(F)(F)F)c4)n3n2)CC1` the Potency was 7430 nM (active). For `O=C(NC1CCNCC1)c1[nH]ncc1NC(=O)c1c(Cl)cccc1Cl`, the Potency was 935 nM (active). In the case of `C[C@@H]1CN(CC(=O)Nc2ccc3c(c2)Cc2cccc(-c4cc(=O)cc(N5CCOCC5)o4)c2S3)C[C@H](C)O1`, the Potency is reported as 13200 nM (active). With `NC1(Cc2ccc(Cl)cc2)CCN(c2ncnc3[nH]ccc23)CC1` the Potency was 3720 nM (active). For `Cc1cc(C(=O)N2CCN(c3cccc(Cl)c3)CC2)n(-c2ccccc2)n1`, the Potency was 743 nM (active). In the case of `O=C(NCCS(=O)(=O)c1ccc(C(F)(F)F)cn1)c1ccc(Cl)cc1`, the “viability” value is reported as 124%. For `Cc1ccc(NC(=O)C2(c3ccc4c(c3)OC(F)(F)O4)CC2)nc1-c1cccc(C(=O)O)c1`, the Potency was 41.8 nM (active). In the case of `C1=CCOCc2cc(ccc2OCCN2CCCC2)Nc2nccc(n2)-c2cccc(c2)OCC1`, the Potency is reported as 2640 nM (active). With `COC(=O)c1ccc2c(C(=Nc3ccc(N(C)C(=O)CN4CCN(C)CC4)cc3)c3ccccc3)c(O)[nH]c2c1` the Potency was 526 nM (active). For `COc1ccc(C(=O)CC2(O)C(=O)Nc3c(Cl)ccc(Cl)c32)cc1` (stereo not given), the Potency was 1320 nM (active). With `O=c1c2ccccc2nc2n1CCc1c-2[nH]c2ccccc12` the “viability” value was 90.2%. With `COc1ccc(C=Cc2cc(OC)c(OC)c(OC)c2)cc1O` the “viability” value was 11.5%. In the case of `COc1cc2c(cc1-c1c(C)noc1C)ncc1[nH]c(=O)n([C@H](C)c3ccccn3)c12`, the Potency is reported as 833 nM (active). With `Nc1ccc(S(=O)(=O)Nc2ncccn2)cc1` the “viability” value was 127%. With `OCCCNc1cc(-c2ccnc(Nc3cccc(Cl)c3)n2)ccn1` the Potency was 93.5 nM (active). In the case of `CC=CC1=C(C(=O)O)N2C(=O)[C@H](NC(=O)[C@H](N)c3ccc(O)cc3)[C@@H]2SC1`, the “viability” value is reported as 109%. With `Cc1cnc(Nc2ccc(F)cc2Cl)nc1-c1c[nH]c(C(=O)N[C@H](CO)c2cccc(Cl)c2)c1` the Potency was 10500 nM (active). In the case of `COc1cccc(Nc2c(C(N)=O)cnc3c(C)cc(S(=O)(=O)c4cccc(C(=O)N(C)C)c4)cc23)c1`, the Potency is reported as 12900 nM (active). In the case of `Cc1nc2ccc(CN(C)c3ccc(C(=O)N[C@@H](CCC(=O)O)C(=O)O)s3)cc2c(=O)[nH]1`, the Potency is reported as 66.2 nM (active). For `Cc1cc(N2CCOCC2)cc2[nH]c(-c3c(NC[C@@H](O)c4cccc(Cl)c4)cc[nH]c3=O)nc12`, the Potency was 7430 nM (active). For `Cc1cn2cc(C(=O)N(C)CCO)cc(N[C@@H]3CCOc4cccc(C)c43)c2n1`, the “viability” value was 94.4%. In the case of `COc1cc2c(NC3CCN(C(C)C)CC3)nc(C3CCCCC3)nc2cc1OCCCN1CCCC1`, the Potency is reported as 6620 nM (active). In the case of `Cc1c(NC(=O)OC[C@@H]2COCCN2)cn2ncnc(Nc3ccc4c(cnn4Cc4cccc(F)c4)c3)c12`, the Potency is reported as 18700 nM (active). In the case of `CNC(=O)c1ccccc1Nc1nc(Nc2ccc(N3CCOCC3)cc2OC)ncc1Cl`, the Potency is reported as 1050 nM (active).
